Measurements as given in the supplement of paper PMC12067093, “Discovery and optimisation of a covalent ligand for TRIM25 and its application to targeted protein ubiquitination” (Chemical Science, 2025).
About 21,000 targets were measured; listed, in parts, are those with the largest changes and a random draw of the rest.

Target: HPRT1_P00492_66_EMGGHHIVALCVLK (UniProt P00492)
Assay: probe-labelled cysteine peptide fold change vs DMSO (competition) (log2 fold change); higher = less target engagement (more negative = stronger competition)
Conditions: THP-1, incubation time: 4 h
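Note: competitive chemoproteomic profiling in live THP-1 cells with an iodoacetamide desthiobiotin (IA-DTB) probe, comparing probe-labelled peptide intensities in compound-treated cells against DMSO-treated controls.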

Sequence of UniProt P00492 (P00492 whole entry, looked up): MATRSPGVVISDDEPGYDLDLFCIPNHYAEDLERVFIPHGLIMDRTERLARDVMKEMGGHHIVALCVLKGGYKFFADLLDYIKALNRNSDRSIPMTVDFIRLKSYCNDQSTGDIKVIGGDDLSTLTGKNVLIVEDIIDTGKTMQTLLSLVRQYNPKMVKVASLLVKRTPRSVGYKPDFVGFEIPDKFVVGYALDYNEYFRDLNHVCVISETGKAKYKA

Structure (SMILES): CC1Cc2ccccc2N1C(=O)C1CCCN(C(=O)CCl)C1 (mixture of isomers) [TRIM25 ligand 11 (diastereomer mixture)]
- probe-labelled cysteine peptide fold change (10 µM): -0.135
- probe-labelled cysteine peptide fold change (50 µM): 0.123
